In the library only some 5.2% were active in any assay of this set; here they are far more common.
esBAF inh: SWI/SNF esBAF complex inhibition | reporter increase, % at 12.5 µM | 350,000 compounds, 2% hits | AID 602393 | mouse ES cells, Bmi1-luciferase knock-in reporter, 24 h; 100% = twice the neutral-well signal; in the data active means activation above about 40%;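 further: a rise in the Bmi1 reporter signal indicates esBAF inhibition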
NadD inh: blocks S. aureus nicotinate mononucleotide adenylyltransferase; inhibition, % at 20 µM; 360,000 compounds, 0.78% hits; purified NadD enzyme, colorimetric absorbance read-out; in the data active means inhibition above about 26%
GRIN3A LBD mod: NR3A (human) ligand-binding domain modulation | AID 1259313 | NR3A LBD differential scanning fluorimetry, Tm shift; 0% = protein alone, 100% = glycine-bound protein | Tm shift relative to glycine control, % at 25 µM | 340,000 compounds, 2.5% hits;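 active means melting temperature shift of at least 10% of the positive control shift, at one fixed dose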
SKN-1 inh: blocks SKN-1 activity in C. elegans | C. elegans VP596 Pgst-4::GFP/RFP ratio, acrylamide-induced, 24 h | inhibition, % at 21.8 µM | 360,000 compounds, 0.49% hits;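 active means interference check ratio from 0.5 to 1.5 plus GFP to RFP signal ratio inhibition reaching or exceeding a fixed threshold, cut at about 30% in these data, passing the limit was not always enough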
Vif inh: blocks HIV Vif function; HEK293T cells, Vif self-association by quenched fluorescence, imaging, 24 h; inhibition, % at 7.49 µM; 340,000 compounds, 0.35% hits; in the data active means inhibition above about 50%, passing the limit was not always enough
SMARCA2 activ: SMARCA2 function activation, primary screen. 370,000 compounds, 1% hits. activation, % at 9.1 µM. MG213 cells, MMTV-luciferase reporter, dexamethasone, overnight; in the data active means activation above about 7.8%
Hits are given with their value.

COc1ccc(/C(N)=N/OC(=O)COc2ccccc2Cl)cc1 was read as esBAF inh 49, NadD inh inactive, GRIN3A LBD mod inactive, SKN-1 inh inactive, Vif inh inactive and SMARCA2 activ inactive.
`CN1CCN(C(=O)C[C@@H]2CC[C@H]3[C@@H](COC[C@@H](O)CN3Cc3cccc(-c4ccncc4)c3)O2)CC1` gave esBAF inh inactive.
`CCOc1cc(/C=C2\C(=O)ON=C2c2ccccc2)cc(Br)c1O` gave esBAF inh inactive, NadD inh inactive, SKN-1 inh inactive and SMARCA2 activ inactive.
For CC(=O)Nc1cccc(C(C)C2=CCCCC2)c1 (stereo not given) the results were SMARCA2 activ 7.8.
`Cc1cc(C)n(-c2ccc(C(=O)Nc3nc4ccccc4s3)cc2)n1` gave esBAF inh 43.7, NadD inh inactive, GRIN3A LBD mod 14.6, SKN-1 inh inactive, Vif inh inactive and SMARCA2 activ inactive.
Screening CCSc1ccc(/C(N)=N/OC(=O)c2cccs2)cn1 returned esBAF inh 57, NadD inh inactive, GRIN3A LBD mod inactive, SKN-1 inh inactive, Vif inh inactive and SMARCA2 activ inactive.
Screening O=C(O)c1ccccc1/C=N/NC(=O)C1CCCC1 returned esBAF inh inactive, NadD inh inactive, GRIN3A LBD mod inactive, SKN-1 inh inactive, Vif inh inactive and SMARCA2 activ 7.9.
For Cc1noc(C)c1S(=O)(=O)Nc1cccc2c1O[C@@H](CN(C)CC1CC1)[C@@H](C)CN([C@H](C)CO)C2=O the results were esBAF inh inactive.
For C[C@@H]1CCCCO[C@H](CN(C)C(=O)Nc2ccccc2)[C@H](C)CN([C@H](C)CO)C(=O)c2cc(NC(=O)c3ccccc3)ccc2O1 the results were esBAF inh inactive.
For CC=Cc1ccc2n(c1=O)C[C@H]1[C@H](CO)[C@@H](C(=O)Nc3ccc(-c4ccccc4)cc3)N(CC)[C@@H]21 (mixture of isomers) the results were esBAF inh 46.
Screening Cc1cc(C(=O)CN2C(=O)c3ccccc3C2=O)c(C)n1C1CC1 returned esBAF inh inactive, NadD inh inactive, GRIN3A LBD mod 17, SKN-1 inh inactive, Vif inh inactive and SMARCA2 activ inactive.
CCN(CC)S(=O)(=O)c1cc([N+](=O)[O-])ccc1N=Nc1c(O)[nH]c2ccccc12 was read as NadD inh inactive, GRIN3A LBD mod 18, SKN-1 inh inactive, Vif inh inactive and SMARCA2 activ inactive.
For CC(C)c1c(C(=O)N/N=C/c2ccc(C(F)(F)F)cc2)nnn1-c1nonc1N the results were esBAF inh inactive, NadD inh inactive, GRIN3A LBD mod 28, SKN-1 inh inactive, Vif inh inactive and SMARCA2 activ inactive.
`CCCNC(=O)Nc1ccc2c(c1)C(=O)N(C)C[C@H](OC)[C@H](C)CN(Cc1ccc(-c3ccccn3)cc1)[C@@H](C)CO2` gave esBAF inh inactive.
For COC(=O)c1ccc(N2OC3(C)C=CC2CC3)cc1 (stereo not given) the results were esBAF inh 63, NadD inh inactive, GRIN3A LBD mod inactive, SKN-1 inh inactive, Vif inh inactive and SMARCA2 activ inactive.
Screening CC(C)NC(=O)N[C@H]1CC[C@@H](CC(=O)N2CCCCC2)O[C@H]1CO returned esBAF inh inactive.
For COc1cccc(NC(=O)N[C@@H]2CC[C@H](CC(=O)N3CCCCC3)O[C@@H]2CO)c1 the results were esBAF inh inactive.
`CCOC(=O)c1sc2nc3n(c(=O)c2c1C)CCCCC3` gave esBAF inh 68, NadD inh inactive, GRIN3A LBD mod inactive, SKN-1 inh inactive, Vif inh inactive and SMARCA2 activ inactive.
O=C(CN1CCOCC1)NCC[C@H]1CC[C@@H](NC(=O)Nc2ccccc2)[C@@H](CO)O1 was read as esBAF inh inactive.
`O=C(NCc1cccs1)c1ccc(-c2ccc(F)c(F)c2)c2ccoc12` gave esBAF inh inactive, NadD inh inactive, SKN-1 inh inactive, Vif inh inactive and SMARCA2 activ inactive.
Screening COc1cccc(S(=O)(=O)N[C@@H]2CC[C@@H](CCn3cc(-c4ccc(F)cc4)nn3)O[C@H]2CO)c1 returned esBAF inh inactive.
`Cc1ccc(CNC(=O)c2oc3ccc(S(=O)(=O)N4CCOCC4)cc3c2C)cc1` gave esBAF inh inactive, NadD inh inactive, GRIN3A LBD mod inactive, SKN-1 inh inactive, Vif inh inactive and SMARCA2 activ inactive.
Screening Cc1cc2cc(CNC(=O)COc3ccccc3)ccc2n1C returned esBAF inh inactive, NadD inh inactive, GRIN3A LBD mod inactive, SKN-1 inh inactive, Vif inh inactive and SMARCA2 activ inactive.
Cc1cc(C)cc(NC(=O)Nc2ccc3c(c2)C(=O)N(C)[C@@H]2CC[C@@H](CC(=O)O)O[C@@H]2CO3)c1 was read as esBAF inh inactive.
Screening COc1ccccc1C(=O)N1C[C@H]2[C@@H](c3ccccc31)[C@@H](CO)N2Cc1ccc(F)cc1 returned esBAF inh inactive.
For C[C@@H]1CN([C@H](C)CO)C(=O)c2cccc(N(C)C)c2O[C@H]1CN(C)Cc1ccc(-c2ccccc2)cc1 the results were esBAF inh inactive.
Screening CN(C)c1ccc(N=Nc2ccccc2C(=O)OCC(=O)NC2CCCC2)cc1 returned NadD inh inactive, GRIN3A LBD mod inactive, SKN-1 inh inactive, Vif inh inactive and SMARCA2 activ inactive.
`COc1ccc(CN(C(=O)c2oc3ccccc3c2C)C2CCS(=O)(=O)C2)cc1` (stereo not given) gave esBAF inh inactive, NadD inh inactive, GRIN3A LBD mod inactive, SKN-1 inh 36, Vif inh inactive and SMARCA2 activ inactive.
For COc1ccc(CCNCC(=O)Nc2c(C)cc(C)cc2C)cc1OC the results were esBAF inh inactive, NadD inh inactive, GRIN3A LBD mod inactive, SKN-1 inh inactive, Vif inh inactive and SMARCA2 activ inactive.
Screening O=C(Nc1ccc(F)c([N+](=O)[O-])c1)c1ccc2c(c1)OCCO2 returned esBAF inh 50, NadD inh inactive, GRIN3A LBD mod inactive, SKN-1 inh inactive, Vif inh inactive and SMARCA2 activ inactive.
O=c1c(-c2ccccc2)nc2ccccc2n1C(c1ccccn1)c1nc2ccccc2[nH]1 (stereo not given) was read as SKN-1 inh inactive and SMARCA2 activ inactive.

Assay outcomes from PubChem.
